Inconclusive results are not listed. The source made the active and inactive calls. How the source made its calls: active means hit-call score of the fitted dose curve at least 0.9, where 1 is the maximum; inconclusive means response in the unintended direction; inactive means score below 0.9.
Each compound was assayed on xenobiotic metabolism (CYP1A2), CYP1A2 (gene 1544) (assay: CLD_CYP1A2_24hr: CellzDirect (CLD) Gene Expression Assay for xenobiotic metabolism (CYP1A2) at 24 hours (AID 2283683)).
Method: CLD_24hr is a cell-based, multiplexed-readout assay that uses hepatocyte, a human liver primary cell, with measurements taken at 24 hours after chemical dosing in a 96-well plate.CLD_CYP1A2_24hr is one of 16 assay component(s) measured or calculated from the CLD_24hr assay. It is designed to make measurements of mRNA induction, a form of inducible reporter, as detected with chemiluminescence signals by Quantitative Nuclease Protection Assay (qNPA) technology.Data from the assay component CLD_CYP1A2_24hr was analyzed at the endpoint, CLD_CYP1A2_24hr, in the positive analysis fitting direction relative to DMSO as the negative control and baseline of activity. Using a type of inducible reporter, gain-of-signal activity can be used to understand changes in the reporter gene as they relate to the gene CYP1A2. Furthermore, this assay endpoint can be referred to as a primary readout. To generalize the intended target to other relatable targets, this assay endpoint is annotated to the cyp intended target family, where subfamily is xenobiotic metabolism.
Human hepatocyte cultures were treated daily for two consecutive days with fresh dosing solutions containing appropriate concentrations of the 320 ToxCast chemicals (chemical identities were blinded to CellzDirect and other ToxCast collaborators), vehicle control (0.2% DMSO), and positive control inducers as summarized in Table 1. Due to the large number of treatment groups and chemicals examined, the ToxCast chemicals were divided into two groups (spanning two independent cultures of hepatocytes from separate donor preparations (Hu778: ToxCast plates 1 and 2; Hu776: ToxCast plates 3 and 4). Each preparation of human hepatocyte cultures was treated with respective vehicle control, medium only control, set of six positive controls/reference chemicals for the five hepatic receptor pathways, and a subset of eight of the ToxCast chemicals (indoxacarb, pyrithiobac-sodium, norflurazon, cyhalofop-butyl, methomyl, thiram, acetochlor, and propiconazole). These replicate data, coupled with internal replicates designed within the blinded ToxCast chemical library, provided additional data to evaluate interindividual differences between hepatocyte preparations and their potential impact on chemical profiles.Cell morphology and integrity were evaluated using phase-contrast microscopy as an indicator of hepatocyte cell health (Tyson & Green, 1987). Cultures for each treatment group (i.e., media, vehicle [0.2% DMSO], positive control inducers [multiple concentrations], and the ToxCast chemicals [multiple concentrations]) were observed and cell morphology was assessed relative to vehicle control cultures at each harvest time point (0, 6, 24, or 48 h). […] Images were evaluated at the conclusion of the study to assess changes in cell integrity and account for the effects of chemical exposure on uncharacteristic changes in concentration-dependent gene expression profiles. The results from these determinations of apparent cytotoxicity were annotated (yes/no) alongside the corresponding qNPA data for reference.At the conclusion of each treatment period, hepatocyte cultures (96-well) were washed with 1 volume of HBSS, lysed by addition of 25 ul ArrayPlate lysis buffer (HTG, Tucson, AZ), and 70 ul/well of Denaturation Oil, denatured by incubation at 95C for 10 min, and frozen at approximately -70C until analysis by nuclease protection assay (qNPA) (Roberts et al., 2007). For qNPA analysis, cell lysates were thawed at 50C for approximately 30 min, qNPA probes were added, and samples were incubated at 95C for 10 min to begin the detection process by denaturing the target RNA, dissociating the duplexes and secondary structure hybridization. At the conclusion of the hybridization period, S1 nuclease reagent was added to each sample to digest all nonprotected nucleotides at 50C for 60-90 min. […]

Structure (SMILES)	outcome	AC50
O=C(O)C(F)(F)C(F)(F)C(F)(F)C(F)(F)C(F)(F)C(F)(F)C(F)(F)F	inactive	–
CCOc1nc(NC)nc(NC(=O)NS(=O)(=O)c2ccccc2C(=O)OC)n1	–	7.74 µM (active)
CC1(C)C(C=C(Cl)Cl)C1C(=O)OC(C#N)c1ccc(F)c(Oc2ccccc2)c1 (stereo not given)	inactive	–
O=S(=O)(O)C(F)(F)C(F)(F)C(F)(F)C(F)(F)C(F)(F)C(F)(F)C(F)(F)C(F)(F)F	inactive	–
COP(=O)(OC)OC=C(Cl)Cl	inactive	–
CC(C)N(C(=O)COc1nnc(C(F)(F)F)s1)c1ccc(F)cc1	inactive	–
CCC(C)Nc1c([N+](=O)[O-])cc(C(C)(C)C)cc1[N+](=O)[O-] (stereo not given)	–	3.05 µM (active)
COc1nn(CSP(=S)(OC)OC)c(=O)s1	–	3.12 µM (active)
CNC(=O)CSP(=S)(OC)OC	inactive	–
COC(=O)c1ccccc1S(=O)(=O)NC(=O)N(C)c1nc(C)nc(OC)n1	inactive	–
C#CCN1C(=O)COc2cc(F)c(N3C(=O)C4=C(CCCC4)C3=O)cc21	inactive	–
CCCN(CCOc1c(Cl)cc(Cl)cc1Cl)C(=O)n1ccnc1	–	0.378 µM (active)
CCOC1Oc2ccc(OS(C)(=O)=O)cc2C1(C)C (stereo not given)	inactive	–
COC(=O)c1ccccc1S(=O)(=O)NC(=O)Nc1nc(C)nc(OC)n1	–	3.08 µM (active)
OCCOc1ccccc1	inactive	–
CCS(=O)(=O)c1cccnc1S(=O)(=O)NC(=O)Nc1nc(OC)cc(OC)n1	inactive	–
CC1(c2ccc(Oc3ccccc3)cc2)OC(=O)N(Nc2ccccc2)C1=O (stereo not given)	inactive	–
Oc1cc(Cl)ccc1Oc1ccc(Cl)cc1Cl	inactive	–
CCC(C)(C)C(=O)OC1=C(c2ccc(Cl)cc2Cl)C(=O)OC12CCCCC2	inactive	–
CC(C)(C)C(O)C(Oc1ccc(Cl)cc1)n1cncn1 (stereo not given)	–	2.95 µM (active)

Structure (SMILES)	outcome	AC50
O=C(O)CCCOc1ccc(Cl)cc1Cl	inactive	–
CCc1ccc(C(=O)NN(C(=O)c2cc(C)cc(C)c2)C(C)(C)C)cc1	–	20 µM (active)
CC(C)(C)C(O)/C(=C\c1ccc(Cl)cc1Cl)n1cncn1 (stereo not given)	–	0.825 µM (active)
O=C(Nc1ccccc1)Nc1cnns1	–	6.13 µM (active)
C[C@H]1[C@H](c2ccc(Cl)cc2)SC(=O)N1C(=O)NC1CCCCC1	–	5.84 µM (active)
Cc1[nH]c(=O)n(C(C)(C)C)c(=O)c1Cl	–	20 µM (active)
[2H]C1([2H])[n+]2ccccc2-c2cccc[n+]2C1([2H])[2H]	inactive	–
CC(C)OC(=O)Nc1cccc(Cl)c1	–	2.34 µM (active)
CNC(=O)Oc1cccc(N=CN(C)C)c1	inactive	–
CC[C@H](C)[C@H]1O[C@]2(C=C[C@@H]1C)C[C@@H]1C[C@@H](C/C=C(\C)[C@@H](O[C@H]3C[C@H](OC)[C@@H](O[C@H]4C[C@H](OC)[C@@H](O)[C@H](C)O4)[C@H](C)O3)[C@@H](C)/C=C/C=C3\CO[C@@H]4[C@H](O)C(C)=C[C@@H](C(=O)O1)[C@]34O)O2 (tested in a mixture with another compound)	inactive	–
CCC(C)(NC(=O)c1cc(Cl)c(C)c(Cl)c1)C(=O)CCl (stereo not given)	inactive	–
Clc1ccccc1-c1nnc(-c2ccccc2Cl)nn1	–	4.38 µM (active)
CCCN(CCC)c1c([N+](=O)[O-])cc(C(F)(F)F)cc1[N+](=O)[O-]	–	5.03 µM (active)
CNC(=O)Oc1ccccc1OC(C)C	inactive	–
N#CN	inactive	–
CNC(=O)/C=C(\C)OP(=O)(OC)OC	inactive	–
COP(=S)(OC)Oc1ccc([N+](=O)[O-])cc1	–	2.07 µM (active)
O=C(O)COc1ccc(Cl)cc1Cl	inactive	–
Cc1cc(C)nc(NC(=O)NS(=O)(=O)c2ccccc2C(=O)OC2COC2)n1	inactive	–
COc1cc(OC)nc(NC(=O)NS(=O)(=O)c2cc(NC=O)ccc2C(=O)N(C)C)n1	inactive	–

Source: PubChem BioAssay (EPA / NIEHS)
